# Reference: the supplement of paper PMC10981050
# Values joined by “and” are separate entries in the source; they are usually repeats but may differ in a detail not shown here. Equal values may be shown once. Where a name gives a salt, the structure may show the parent alone.
# Key:
# Assay in all cases: cell viability relative to vehicle control; higher = less cytotoxic
# Settings in all cases: 10 µM
# [1] = test system: K562
# Summary of the method: (§1)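 Mutant clones made by CRISPR editing and their isogenic wild-type counterparts, from four leukaemia lines, were exposed to a single 10 µM dose of each library compound for 48 h. The supernatant was then removed and CellTiter-Glo luminescence was read. Viability was reported as percent of the on-plate vehicle control.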
# [2] = test system: MARIMO
# Summary of the method: as §1
# [3] = test system: MOLM14
# Summary of the method: as §1
# [4] = test system: OCI-AML2
# Summary of the method: as §1
SMILES,cell viability ([1]; SRSF2 genotype: SRSF2 P95H/wt),cell viability ([1]; SRSF2 genotype: SRSF2 wt/wt),cell viability ([2]; SRSF2 genotype: SRSF2 P95H/wt),cell viability ([2]; SRSF2 genotype: SRSF2 wt/wt),cell viability ([3]; SRSF2 genotype: SRSF2 P95H/wt),cell viability ([3]; SRSF2 genotype: SRSF2 wt/wt),cell viability ([4]; SRSF2 genotype: P95H/wt),cell viability ([4]; SRSF2 genotype: wt/wt)
Cc1cccc(-c2[nH]c(CNc3ccccc3F)nc2-c2ccc3ncnn3c2)n1,94.6% and 103%,99.9%,102%,109%,95.2%,98%,111%,114%
CC[C@H]1[C@@H](O)[C@@H]2[C@H](CC[C@]3(C)[C@@H]([C@H](C)CCC(=O)O)CC[C@@H]23)[C@@]2(C)CC[C@@H](O)C[C@@H]12 [Obeticholic Acid],106% and 109%,102%,107%,105%,103%,105%,107%,110%
CCCCCCCCCCCCCCCCO [1-Hexadecanol],102% and 92.5%,98.6%,100%,109%,101%,103%,94.5%,116%
Cc1cc(C(C)(C)C)cc(C)c1CC1=NCCN1 [Xylometazoline HCl],92.4% and 97.6%,99.5%,95.4%,105%,102%,103%,93.4%,99.7%
Cc1cc(=O)oc2ccc(O)cc12 [6-Hydroxy-4-methylcoumarin],111% and 101%,107%,107%,97%,101%,103%,96%,104%
"COc1ccc2c(c1)c(CC(=O)O)c(C)n2C(=O)c1ccc(Cl)cc1 [Indomethacin (Indocid, Indocin)]",98.6% and 106%,105%,110%,107%,106%,107%,117%,114%
O=C1C[C@@H](c2ccc(O)cc2)Oc2cc(O)cc(O)c21 [Naringenin],99.2% and 105%,103%,106%,107%,111%,112%,96.5%,96.7%
Cc1cc(/C=C2/SC(=S)NC2=O)c(C)n1-c1cccnc1 [Optovin],85.7% and 83.4%,85%,92.2%,102%,89.3%,90.5%,107%,97.2%
O=C(O)CCNc1cc(N2CCc3ccccc3CC2)nc(-c2ccccn2)n1,108% and 104%,99.5%,102%,107%,108%,107%,106%,111%
CCCc1cc(C(N)=S)ccn1 [Protionamide (Prothionamide)],99% and 98.7%,101%,98.8%,102%,95.4%,102%,100%,112%
NC(=O)c1ccccn1 [Picolinamide],104% and 95.8%,100%,103%,108%,101%,106%,92.7%,110%
CN(C/C=C/C#CC(C)(C)C)Cc1cccc2ccccc12 [Terbinafine hydrochloride (Lamisil)],88.5% and 88.7%,90.3%,87.8%,105%,86.8%,99.9%,87.4%,97.6%
O=S(=O)(O)c1cc(O)ccc1O [Calcium Dobesilate],104% and 94.7%,103%,103%,110%,98.4%,103%,104%,103%
O=C(O)CC(O)C(=O)O (stereo not given) [Malic acid],82.4% and 82.1%,83.7%,99.6%,88.9%,77.2%,101%,102%,104%
CC12CCC(C1)C(C)(C)C2O (stereo not given) [Fenchyl Alcohol],105% and 94.5%,91.5%,89.9%,100%,96.4%,96.6%,91.5%,89.1%
O[C@@H]1CO[C@H]2[C@@H]1OC[C@@H]2O [Isosorbide],102% and 111%,105%,107%,104%,99.6%,105%,118%,99.5%
C=C1C(=O)O[C@H]2[C@H]1CC/C(C)=C/CC[C@@]1(C)O[C@@H]21 [Parthenolide ((-)-Parthenolide)],18.9% and 9.99%,26.7%,8.78%,8.07%,1.59%,0.67%,0.71%,0.34%
CC(C)=CCC[C@](C)(O[C@@H]1O[C@H](CO[C@@H]2OC[C@@H](O)[C@H](O)[C@H]2O)[C@@H](O)[C@H](O)[C@H]1O)[C@H]1CC[C@]2(C)[C@@H]1[C@H](O)C[C@@H]1[C@@]3(C)CC[C@H](O[C@@H]4O[C@H](CO)[C@@H](O)[C@H](O)[C@H]4O[C@@H]4O[C@H](CO)[C@@H](O)[C@H](O)[C@H]4O)C(C)(C)[C@@H]3CC[C@]12C [Ginsenoside Rb3],101% and 96.7%,108%,103%,103%,109%,102%,101%,101%
CC(C)(C)c1cc(O)c(C(C)(C)C)cc1O,97% and 97.5%,95.7%,73.4%,92.5%,88.8%,93.5%,86.2%,93.3%
CCCCOC(=O)c1ccccc1Nc1cccc(C(F)(F)F)c1 [Ufenamate],101% and 100%,99.2%,93%,102%,103%,109%,110%,110%

SMILES,cell viability ([1]; SRSF2 genotype: SRSF2 P95H/wt),cell viability ([1]; SRSF2 genotype: SRSF2 wt/wt),cell viability ([2]; SRSF2 genotype: SRSF2 P95H/wt),cell viability ([2]; SRSF2 genotype: SRSF2 wt/wt),cell viability ([3]; SRSF2 genotype: SRSF2 P95H/wt),cell viability ([3]; SRSF2 genotype: SRSF2 wt/wt),cell viability ([4]; SRSF2 genotype: P95H/wt),cell viability ([4]; SRSF2 genotype: wt/wt)
C[C@@H]1O[C@@H](OC[C@H]2O[C@@H](Oc3c(-c4ccc(OCCO)c(OCCO)c4)oc4cc(OCCO)cc(O)c4c3=O)[C@H](O)[C@@H](O)[C@@H]2O)[C@H](O)[C@H](O)[C@H]1O [Troxerutin],105% and 90.9%,86.2%,78.9%,92.2%,86.3%,91.9%,91.5%,88%
CC1=C[C@H]2[C@@H](CC1)[C@H](C)CC[C@H]2[C@@H](C)C(=O)O [Dihydroartemisinic acid],99.8% and 91.7%,99.6%,101%,104%,94.6%,101%,98.5%,109%
CCS(=O)(=O)CCn1c([N+](=O)[O-])cnc1C [Tinidazole],96.7% and 92.4%,100%,96.6%,97.2%,95.1%,98.2%,102%,102%
O=C(CCNC(=O)c1ccc(OC(F)(F)F)cc1)N[C@@H]1CCCc2ccccc21,105% and 110%,91.3%,96%,105%,93.7%,94.6%,93.8%,106%
CCCCCCCCCCCCCCCCCC[N+](C)(C)C [Trimethyloctadecylammonium bromide],13.1% and 20%,48.1%,12.1%,16.6%,0.73%,0.49%,0.97%,2.46%
O=c1[nH]c(=O)n([C@H]2C[C@H](O)[C@@H](CO)O2)cc1Br [Bromodeoxyuridine (BrdU)],90.5% and 102%,96.1%,91.2%,88%,80.8%,79.1%,90.5%,99.9%
COc1ccc(-c2ccc3c(N4CCOCC4)nc(N4C[C@@H](C)O[C@@H](C)C4)nc3n2)cc1CO,45.8% and 54.8%,46.6%,60.9%,50.6%,37%,29.8%,33.4%,34.5%
COc1cc(Nc2ncc3c(n2)-c2ccc(Cl)cc2C(c2c(F)cccc2OC)=NC3)ccc1C(=O)O [MLN8237 (Alisertib)],46.2% and 63.8%,60%,87.3%,108%,30.6%,17.7%,43.5%,44.5%
CC1=C(/C=C/C(C)=C/C=C/C(C)=C/C=C/C=C(C)/C=C/C=C(C)/C=C/C2=C(C)CCCC2(C)C)C(C)(C)CCC1 [Beta Carotene],100% and 103%,92%,93.3%,101%,93.8%,98%,98.3%,105%
COC(=O)Nc1ccc(-c2nc(N3CCOCC3)c3cnn(C4CCN(C(=O)OC)CC4)c3n2)cc1,43.8% and 55.5%,48.8%,53.5%,52%,40.9%,34.3%,33.9%,32.9%
CC1(C)O[C@@H]2C[C@H]3[C@@H]4CCC5=CC(=O)C=C[C@]5(C)[C@@]4(F)[C@@H](O)C[C@]3(C)[C@]2(C(=O)CO)O1 [Triamcinolone Acetonide],101% and 100%,102%,107%,97.1%,100%,95.3%,114%,115%
COC(=O)C1=CO[C@@H](O[C@@H]2O[C@H](CO)[C@@H](O)[C@H](O)[C@H]2O)[C@@H]2C(CO)=CC[C@H]12 [Geniposide],98.8% and 85.3%,87.9%,84.1%,100%,94.9%,92.3%,99.6%,89.8%
COc1ccc(C2CC(=O)c3c(O)cc(OC4OC(COC5OC(C)C(O)C(O)C5O)C(O)C(O)C4O)cc3O2)cc1OC (stereo not given) [Methyl-Hesperidin],96.9% and 106%,97.8%,107%,114%,108%,107%,107%,104%
Cc1c(C)c(NCC(=O)N(C)C2CCN(Cc3ccc(C(N)=O)cc3)CC2)c(C)c(C)c1N,103% and 95.7%,100%,99.4%,102%,87.1%,96.8%,98.7%,103%
CC[C@H]1OC(=O)[C@H](C)[C@@H](O[C@H]2C[C@@](C)(OC)[C@@H](O)[C@H](C)O2)[C@H](C)[C@@H](O[C@@H]2O[C@H](C)C[C@H](N(C)C)[C@H]2O)[C@](C)(O)C[C@@H](C)CN(C)[C@H](C)[C@@H](O)[C@]1(C)O [Azithromycin],90.3% and 86.4%,89.5%,83.2%,90.4%,92.1%,89.4%,75.7%,82.3%
O=C(Nc1cccc2cccnc12)c1ccc(N2C(=O)C3C4C=CC(C4)C3C2=O)cc1 (stereo not drawn) [IWR-1-endo],95.8% and 94%,101%,100%,103%,111%,118%,97.9%,98.8%
C=C(C)[C@@H]1CC[C@]2(C(=O)O[C@@H]3O[C@H](CO[C@@H]4O[C@H](CO)[C@@H](O[C@@H]5O[C@@H](C)[C@H](O)[C@@H](O)[C@H]5O)[C@H](O)[C@H]4O)[C@@H](O)[C@H](O)[C@H]3O)CC[C@]3(C)[C@H](CC[C@@H]4[C@@]5(C)CC[C@H](O[C@@H]6OC[C@H](O)[C@H](O)[C@H]6O[C@@H]6O[C@@H](C)[C@H](O)[C@@H](O)[C@H]6O)[C@@](C)(CO)[C@@H]5CC[C@]43C)[C@@H]12 [Anemoside B4],93.9% and 103%,92%,96.1%,110%,96.9%,97.4%,93.2%,105%
CCOC(=O)[C@H](CCc1ccccc1)N[C@@H](C)C(=O)N1Cc2cc(OC)c(OC)cc2C[C@H]1C(=O)O [Moexipril HCl],93.9% and 103%,104%,110%,105%,106%,109%,104%,95.9%
CCC1(c2ccccc2)C(=O)NCNC1=O [Primidone (Mysoline)],113% and 104%,107%,106%,114%,102%,107%,98%,110%
O=C1Cc2ccccc2N1 [Oxindole],96.9% and 92%,98.4%,98.2%,103%,95%,98.9%,95.9%,105%
